Experimental data from PubChem BioAssay (NCATS).
Values joined by “and” are separate entries in the source; they are usually repeats but may differ in a detail not shown here. Identical values can stand only once. Inconclusive results are not listed. Active and inactive are the calls of the source. Calls come from the whole dose curve.

Test: qHTS Assay for Lipid Storage Modulators (AID 1519); for activity change, negative = inhibition: % is set by controls: 0 for no effect and ±100 for the full control effect
Settings: Drosophila S3 cells, BODIPY lipid droplet/cell ratio, laser cytometry, cells loaded with oleic acid
Method in brief: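 Cells seeded at 5,000 per well were treated with compounds over a concentration series and loaded with oleic acid (400 uM, as added). Lipid droplet fluorescence (488 nm excitation, 500-530 nm channel) was read by laser-scanning cytometry and normalized to 20 uM Triacsin C.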

[1] = measured here: cell count channel max response
[2] = measured here: lipid channel max response

| SMILES | activity change, negative = inhibition (at 57.5 µM (top of the series)) | max response [1] | max response [2] | activity change, negative = inhibition (at 25.7 µM (top of the series)) |
| --- | --- | --- | --- | --- |
| Nc1ccn([C@@H]2O[C@H](CO)[C@@H](O)[C@H]2O)c(=O)n1 | -3.18% (inactive) | -16.3% | -19.1% | – |
| Cc1cc2nc3c(=O)[nH]c(=O)nc-3n(CC(O)C(O)C(O)CO)c2cc1C (stereo unspecified) | 10.9% (inactive) and -20.1% (inactive) | 2.32% and -7.87% and -11.2% | 0.677% and 3.75% and -34% | 0.295% (inactive) |
| CN(C)CCN(Cc1ccc(Cl)cc1)c1ccccn1 | – | -9.2% | -15.8% | -3.62% (inactive) |
| CCC(=C(CC)c1ccc(O)cc1)c1ccc(O)cc1 | – | -17.8% | -23.1% | -5.29% (inactive) |
| CS(=O)(=O)c1ccc(C2=C(c3ccccc3)C(=O)OC2)cc1 | 14.5% (inactive) | 15.3% | 35.2% | – |
